Hits are enriched below; roughly 2.5% of the tested compounds scored in any of these assays.
D2 antagonist: antagonists of human D2 dopamine receptor; P14416; HEK293 TREx D2 cells, calcium flux, dopamine EC80; inhibition, % at 10 µM; 340,000 tested, 2% active; AID 485344; in the data active = inhibition above about 30%; inactive = below that, where a call was filed; note: 0% is about no effect
Target sequence (P14416 whole entry, looked up): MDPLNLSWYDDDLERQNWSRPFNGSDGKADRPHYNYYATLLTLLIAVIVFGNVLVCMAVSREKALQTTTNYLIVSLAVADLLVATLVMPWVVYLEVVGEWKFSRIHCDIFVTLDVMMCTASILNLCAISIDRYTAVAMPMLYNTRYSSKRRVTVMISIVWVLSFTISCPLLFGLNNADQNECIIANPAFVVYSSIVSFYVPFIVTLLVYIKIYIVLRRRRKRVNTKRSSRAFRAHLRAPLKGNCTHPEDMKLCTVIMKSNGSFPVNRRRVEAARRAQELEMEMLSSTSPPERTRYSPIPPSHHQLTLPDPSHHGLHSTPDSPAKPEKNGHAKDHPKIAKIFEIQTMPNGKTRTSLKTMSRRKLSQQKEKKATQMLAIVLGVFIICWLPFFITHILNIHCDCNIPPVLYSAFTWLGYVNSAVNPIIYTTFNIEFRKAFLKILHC
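Tetracycline-induced HEK293 TREx cells expressing D2 receptor forced-coupled to calcium signalling, loaded with no-wash calcium dye. Compounds added and calcium flux read 180 s, then dopamine added at EC80 and read a further 180 s.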
D2 PAM-1: positive allosteric modulators of human D2 dopamine receptor. AID 485347. 340,000 tested, 0.34% active. P14416. potentiation, % at 10 µM. HEK293 T-REx D2, calcium flux, EC20 dopamine potentiation;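 active = potentiation over 3 SD above the plate norm, cut at about 30% in these data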; note: 0% is about no effect
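Calcium flux readout, no-wash dye, 1 read/s. Inducible HEK293 Trex D2 line, overnight 30 C. Compound alone 180 s (agonist flags), then EC20 dopamine, another 180 s to score potentiation.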
D2 PAM-2: positive allosteric modulators of human D2 dopamine receptor | P14416 | potentiation, % (concentration not given with the values) | AID 624464 | DiscoveRx D2 beta-arrestin cells, luminescence, 90 min; 100% = 57 uM dopamine signal | 360,000 tested, 0.23% active; in the data active = potentiation above about 50%; inconclusive = mostly about 30% to 49%
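D2 cells co-treated with compound plus 50 nM dopamine (EC20) for 90 min at 37 deg C to detect potentiation. Beta-arrestin recruitment was read as enzyme-fragment luminescence after 1 h at ambient temperature. Full response was set by 57 uM dopamine.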
Anesthetic bind: candidate novel general anesthetic via apoferritin binding; P02791; 350,000 tested, 0.074% active; apoferritin/1-aminoanthracene competitive binding, fluorescence; Potency, µM (doses to about 77.5 µM), for the others: at the top dose activity change, negative = displacement, hits mostly inhibitors; AID 485281; active = well fitted inhibition curve with a large enough effect; inconclusive = small, poorly fitted or top-dose-only effect; inactive = no such curve, though single readings can be large or run the other way; note: potency is the fitted concentration of half-maximal effect; % is set by controls: 0 for no effect and ±100 for the full control effect; nearly all actives have a fitted effect of over 20% in size
Target sequence (P02791 2-175 limits assumed): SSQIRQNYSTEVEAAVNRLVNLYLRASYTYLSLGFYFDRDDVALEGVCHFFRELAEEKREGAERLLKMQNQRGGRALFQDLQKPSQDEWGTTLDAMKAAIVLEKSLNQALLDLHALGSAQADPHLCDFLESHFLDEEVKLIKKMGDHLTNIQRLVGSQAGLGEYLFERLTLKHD
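Concentration-response curves derived by four-parameter Hill fitting of normalized fluorescence, where compounds displaced 1-AMA from 10 uM horse apoferritin following a brief 10 min room-temperature incubation; propofol titration acted as positive control.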
D2 ag-1: activates the human D2 dopamine receptor. HEK293 T-REx D2 cells, calcium flux agonist mode. activation, % at 2 µM. P14416. AID 485358. 340,000 tested, 0.53% active;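 active = activation over 3 SD above normal in the single-dose calcium agonist read, cut at about 30% in these data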; note: 0% is about no effect
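Agonism scored from kinetic calcium signal (1 read/sec, 180 s) following compound pin transfer, after a 10 s baseline. Cells: HEK293 Trex line expressing inducible D2 receptor coupled to calcium, dye-loaded after overnight culture at 30 C.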
D2 ag-2: activates the human D2 dopamine receptor. DiscoveRx PathHunter D2 beta-arrestin, luminescence, 90 min; 100% = 57 uM dopamine signal. activation, % (no concentration beside the values). 360,000 tested, 0.084% active. AID 624465; in the data active = activation above about 40%; inconclusive = between about 15% and that limit
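Agonist mode: compounds alone added to overnight-plated D2 PathHunter cells for 90 min at 37 C, with 57 uM final dopamine (EC100) defining full response. Beta-arrestin recruitment detected by chemiluminescent reagent, read after 1 h at ambient temperature.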
Active calls of the source: *; i = inactive; ? = inconclusive; . = no result shown; ! = a repeat was not active.

SMILES	D2 antagonist	D2 PAM-1	D2 PAM-2	Anesthetic bind	D2 ag-1	D2 ag-2
CN(CC(=O)Nc1ccccc1Cl)C(=O)CSc1nnc(-c2ccco2)o1	7	0	1	-6%	-1	-4
O=C1Nc2ccccc2Oc2cc(Oc3ccccc3)ccc21	.	-8	.	-20%	-1	.
COc1ccc(NC(=O)CC2SC(=O)NC2=O)cc1 (configuration not stated)	-12	36*	-18	-6%	0	-8
COc1ccc(-c2n[nH]c(=S)n2-c2ccc3c(c2)OCCO3)cc1OC	.	.	-10	-3%	.	4
Cc1ccc(C(=O)O/N=C(\c2ccccc2)c2ccncc2)cc1	.	.	3	?	.	1
COc1ccc(C(=O)N2CCN(S(=O)(=O)c3ccc(F)cc3)CC2)cc1OC	39*	0	-2	-7%	0	7
Cc1cc(Br)ccc1OCCOCCN1CCCC1	43*	-15	-86	-6%	0	-1
CC1CN(Cc2csc(-c3ccc(Cl)cc3)n2)CC(C)O1 (configuration not stated)	37*	-23	-16	-15%	-2	-2
Cc1ccc(Cn2ncc3c(N4CCCC4)ncnc32)cc1	16	15	-11	-2%	0	-5
Cc1cc(=O)[nH]c(N/N=C/c2ccc(-c3ccc(F)cc3)o2)n1	48*	-9	-6	54%	-1	-4
N/C(=N\OC(=O)c1ccc(Cl)c(Cl)c1)c1ccccn1	-1	-4	82*	-15%	0	11
NC(N)=NCCC[C@H](NC(=O)c1ccccc1)C(=O)Nc1ccc([N+](=O)[O-])cc1	.	.	.	6%	.	.
O=C(NC1CCCC1)C(c1ccc(F)cc1)N(C(=O)Cc1cccs1)c1ccc2c(c1)OCCO2 (configuration not stated)	5	-1	-3	-4%	0	0
CN(C)/C=N/c1cc(=O)[nH]c(=O)n1CC1CC1	-9	-1	-7	-9%	1	-1
COc1cccc(C2CNC3(CCCC(C)C3)c3[nH]c4ccccc4c32)c1OC (configuration not stated)	-8	-25	-17	10%	2	-6
O=c1oc2c(CN3CCCCCC3)c(O)ccc2cc1-c1nc2ccccc2[nH]1	14	-6	.	i	77*	.
Cc1ccc([N+](=O)[O-])c(OCCN2C(=O)NC(C)(C)C2=O)c1	1	-4	-5	-8%	-1	2
C=CCN(c1ccccc1)S(=O)(=O)c1cccc(C(=O)Nc2nnc(SCC)s2)c1	43*	-7	5	-16%	0	1
O=C(c1ccc2c3c(cccc13)CC2)C1CCCN(C(=O)c2cc[n+]([O-])cc2)C1 (configuration not stated)	11	0	-2	1%	0	-3
COc1cccc(CN2C(=O)C(C)N(C(=O)c3ccccc3)c3ccccc32)c1 (configuration not stated)	-21	31*	-1	-12%	2	-6
CC(C)N(C(=O)CSc1nnc(Cc2csc(Nc3ccccc3)n2)o1)C(C)C	-9	12	0	?	2	4
CCOc1ccc2ccccc2c1/C=N\NC(=O)c1ccc([N+](=O)[O-])cc1	39*	-21	-12	-7%	0	14
CCCCn1c(SCC(=O)Nc2nnc(C)s2)nnc1-c1ccoc1C	3	0	-31	-12%	1	-4
COc1cc(/C=C/C(=O)CC(=O)/C=C/c2ccc(O)c(OC)c2)ccc1O	27	-13	-10	?	53*	4
CC1(C)C2CCC1(CS(=O)(=O)Nc1ccc(S(=O)(=O)N3CCCC3)cc1)C(=O)C2 (configuration not stated)	-6	-4	-7	-12%	-4	2
SMILES	D2 antagonist	D2 PAM-1	D2 PAM-2	Anesthetic bind	D2 ag-1	D2 ag-2
CCNC(=O)COC(=O)C1CCN(S(=O)(=O)c2ccc3c(c2)OCCO3)CC1	6	9	4	.	-1	0
CC(C)(C)C(=O)c1no[n+]([O-])c1/C(=N/O)C(C)(C)C	.	.	-15	?	.	3
COc1ccc(OC)c(/C=N/NC(=O)CCCC(=O)Nc2cccc(Br)c2)c1	68*	-4	-12	54%	1	-2
CC(=O)c1sc(N/N=C\c2ccc(Br)cc2)nc1C	2	10	13	4%	1	5
Cc1ccc(Oc2cnc3ccccc3n2)cc1	-4	-6	-3	?	1	-3
COc1ccc(NC(=O)CN2CCN(CC(=O)Nc3ccccc3F)CC2)cc1OC	20	-8	2	-11%	0	0
COC(=O)Nc1ccc(S(=O)(=O)N2CCCC(C(=O)Nc3cccnc3)C2)cc1 (configuration not stated)	43*	7	-10	-9%	-1	1
CC(C)(C)CC(C)(C)NC(=S)NC1CCN(Cc2ccccc2)CC1	66*	-24	-44	-18%	1	-4
CCOC(=O)C1(CC2CCCCO2)CCN(Cc2ccc(OC)cc2F)CC1 (configuration not stated)	61*	-21	-15	-6%	-1	-3
CC(C(=O)Nc1ccccc1)N(C)Cc1cccs1 (configuration not stated)	-3	-9	-16	-13%	0	-4
O=C(O)c1c2c(nc3ccccc13)-c1ccccc1CC2	.	.	-5	-1%	.	3
COc1cc2c(cc1NC(=O)CN1CCN(S(=O)(=O)c3ccc(C)cc3)CC1)oc1ccccc12	42*	-1	1	-17%	0	-1
CSCCC(NC(=O)c1ccco1)C(=O)OC(C)C(=O)NC(=O)NC1CCCCC1 (configuration not stated)	49*	.	-3	-8%	7	-3
COc1ccc(C(=O)NCC(=O)N2CC=C(c3ccccc3)CC2)cc1OC	-7	-9	-5	.	0	4
COc1ccc(-c2cc(C(F)(F)F)nc(SCC(=O)N(C)Cc3cnn(C)c3C)n2)cc1OC	-12	3	-23	-5%	1	1
COc1cc(C2=Nc3ccc(Br)cc3C(c3ccccc3)N2CC(=O)NN)cc(OC)c1OC (configuration not stated)	86*	-15	-22	-20%	1	-5
O=C(Cc1cnn(-c2ccccc2)c1)c1ccc(O)c(O)c1O	-2	7	110*	-18%	0	?
COc1ccc(N=Cc2c(O)ccc3ccccc23)cc1	-3	26	-4	?	2	2
COc1ccc(C(=O)NCc2cn3cccc(C)c3n2)cc1OC	0	-12	-10	-5%	-1	-7
Cc1ccc(C)c(NC(=S)NNC(=O)c2csc3c2CCC(C)C3)c1 (configuration not stated)	3	-4	-28	28µM*	-1	-3
COc1ccccc1C(=O)Nc1nc2ccccc2[nH]1	-9	3	-7	-2%	0	-4
